Data reported in PubChem BioAssay.
The source made the active and inactive calls.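 How the source made its calls, unless noted: active means inhibition above 50%; inactive means the rest.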

Assay: antimalarial activity against Dd2 strain (AID 2302;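 active means growth inhibition above 50% at the single 2 µM test dose, taken to imply half-maximal potency below 2 µM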;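 further: 0% = DMSO untreated growth and 100% = chloroquine plus artemisinin killed control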)
Conditions: P. falciparum Dd2 in RBCs, LDH growth readout, 72 h; at 2 µM; hits give high values

SMILES	growth inhibition
Clc1ccc(CNc2ccnc(NCc3cccnc3N3CCCC3)n2)c(Cl)c1	53% (active)
CN1CCC(N2CCN(Cc3cccc(-c4ccc(-c5nc6ccccc6[nH]5)cc4)c3)CC2)CC1	99% (active)
CCCCCn1c(Sc2ccc(C#N)c([N+](=O)[O-])c2)nnc1-c1cc(OC)cc(OC)c1	24% (inactive)
CCN(CC)C(=O)c1cccc(/C=C/c2ccc(-c3c(C)[nH]c(C)c(Cl)c3=O)cc2)c1	96% (active)
O=C(NC1CC1)c1cnc(N2CCC(c3ccccc3)CC2)c(Cl)c1	95% (active)
COc1ccc2nccc([C@@H](O)CN3CCC(NCc4cc5cccc(O)c5c(=O)[nH]4)CC3)c2c1	66% (active)
Cc1nc(C)c(CC(=O)Nc2ccc(-c3cccc(-c4nc5ccc(C(F)(F)F)cc5[nH]4)c3)cc2)s1	4% (inactive)
COc1ccc(N2CCN(c3nc(Nc4ccc(NC(C)=O)cc4)nc(N4CCCC4)n3)CC2)cc1	38% (inactive)
Cc1csc(-c2nc(NCCc3c(C)noc3C)ncc2-c2ccsc2)n1	82% (active)
CCOC(=O)c1cc(Cl)ccc1OCCCON1C(N)=NC(N)=NC1(C)C	95% (active)
CN(C)CCOc1cc(NC(=O)Nc2ccc(Cl)cc2C(F)(F)F)ccc1I	16% (inactive)
CC(O)C1CCCCN1C(=O)c1cccc(-c2ccc(-c3nc4ccc(C(F)(F)F)cc4[nH]3)cc2)c1 (stereo unspecified)	100% (active)
Cc1cc(NC(=O)NCCN2CCC(NS(=O)(=O)c3ccc(Br)cc3)C2)c2ccccc2n1 (stereo unspecified)	51% (active)
CN1CCN(CC(=O)Nc2cccc(-c3ccc(-c4nc5ccc(C(F)(F)F)cc5[nH]4)s3)c2)CC1	95% (active)
O=C(NC1CCN(c2ccnc(Nc3ccc(F)cc3)n2)C1)c1cc2ccccc2s1 (stereo unspecified)	80% (active)
CC(CN)OCn1cnc2c(N)ncnc21 (stereo unspecified)	3% (inactive)
COc1ccc(Nc2nccc(N3CCC(NC(=O)c4cccc(C#N)c4)C3)n2)cc1 (stereo unspecified)	93% (active)
CCc1cn2c3c(cc(C(=O)N[C@@H](Cc4ccccc4)[C@H](O)CN[C@@H](C)CC)cc13)N(C)S(=O)(=O)CC2	98% (active)
COc1ccccc1-c1nc2nc(N)nc(N)c2nc1-c1ccccc1OC	1% (inactive)
COc1cc(NC(=O)CCCCCCCCN2CCN(C)CC2)c2ncccc2c1	36% (inactive)
CN(Cc1cccc(O)c1)C1CCN(c2cc(NC(=O)c3ccc(F)cc3)ccn2)C1 (stereo unspecified)	6% (inactive)
O=C(Nc1ccc(OC(F)(F)F)cc1)Nc1ccc([N+](=O)[O-])cc1	100% (active)
CC(C)CNCc1ccc(-c2ccccc2CNC2CCN(Cc3ccccc3)CC2)cc1	41% (inactive)
CN1CCN(CCCN(Cc2ccc(-c3cccc(CNCc4ccc5c(c4)OCO5)c3)cc2)C(=O)NCCc2ccccc2)CC1	85% (active)
COc1cc2cc(Cc3cnc(N)nc3N)ccc2c(OC)c1OC	2% (inactive)
Cc1cc(N2CCC(NS(=O)(=O)c3ccc(F)cc3)CC2)nc(Nc2cccc(C#N)c2)n1	65% (active)

Assay: HepG2 cytotoxicity, primary screen, cytotoxicity control for P. falciparum antimalarial project, cell-based, ATP luminescence (AID 2303);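 further: 0% = DMSO wells and 100% = digitonin-killed cells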
Conditions: HepG2 viability, 24-48 h, at 10 µM, hits give high values

SMILES	inhibition
CCc1c(CCNCCCCCCNCCc2ccc(Br)cc2)ccc(O)c1O	11% (inactive)
O=C(c1cc(-c2cccs2)[nH]n1)N1CCN(S(=O)(=O)c2ccc(Cl)cc2)CC1	-1% (inactive)
Nc1nc(N)c2c(ccc3c2ccn3Cc2ccc(Cl)cc2)n1	100% (active)
CC[C@@H]([C@@H](Cc1cc2ccccc2s1)C(=O)N[C@@H](CCCCNC(=O)OCc1ccccc1)C(=O)Nc1ccccn1)N(O)C=O	36% (inactive)
CCc1cc(C(=O)c2cccc(C)c2)c(NC(=O)CN2CCN(C(=O)c3ccco3)CC2)s1	-13% (inactive)
NC(=O)CCC(NC(=O)CNC(=O)Nc1cccc(C(F)(F)F)c1)C(=O)O (stereo unspecified)	1% (inactive)
CCOC(=O)N/N=C/[C@H](CCc1ccccc1)NC(=O)[C@H](CC(C)C)NC(=O)c1cc2cccc(OC)c2o1	3% (inactive)
NC(N)=NN=Cc1c2ccccc2c(Cl)c2c(Cl)cccc12	71% (active)
NC1=NC(c2ccccc2)(c2ccccc2)C(=O)N1CC=Cc1ccccc1	23% (inactive)
Cc1cccc(CNc2nc(C)cc(N[C@@H](Cc3ccccc3)C(=O)NC3CCCC3)n2)c1	51% (active)
O=C(Nc1cccc(-c2ccc(-c3nc4ccccc4[nH]3)cc2)c1)Nc1ccc(F)c(F)c1F	45% (inactive)
O=C(Nc1ccccc1)N(Cc1cccc(-c2cccc(CNCCc3ccccc3)c2)c1)C1CCN(Cc2ccccc2)CC1	100% (active)
COc1ccc(CCN(Cc2cccs2)C(=O)c2cc3sccc3n2C)cc1OC	0% (inactive)
CN(C)c1ccc(-c2ccc(C(=O)NC3CCN(Cc4ccc5c(c4)OCCO5)CC3)s2)cc1	36% (inactive)
Clc1ccc(CNc2ccnc(NCc3cccnc3N3CCCC3)n2)c(Cl)c1	37% (inactive)
CN1CCC(N2CCN(Cc3cccc(-c4ccc(-c5nc6ccccc6[nH]5)cc4)c3)CC2)CC1	56% (active)
CCCCCn1c(Sc2ccc(C#N)c([N+](=O)[O-])c2)nnc1-c1cc(OC)cc(OC)c1	17% (inactive)
CCN(CC)C(=O)c1cccc(/C=C/c2ccc(-c3c(C)[nH]c(C)c(Cl)c3=O)cc2)c1	9% (inactive)
O=C(NC1CC1)c1cnc(N2CCC(c3ccccc3)CC2)c(Cl)c1	6% (inactive)
COc1ccc2nccc([C@@H](O)CN3CCC(NCc4cc5cccc(O)c5c(=O)[nH]4)CC3)c2c1	8% (inactive)

SMILES	inhibition
Cc1nc(C)c(CC(=O)Nc2ccc(-c3cccc(-c4nc5ccc(C(F)(F)F)cc5[nH]4)c3)cc2)s1	67% (active)
COc1ccc(N2CCN(c3nc(Nc4ccc(NC(C)=O)cc4)nc(N4CCCC4)n3)CC2)cc1	-7% (inactive)
Cc1csc(-c2nc(NCCc3c(C)noc3C)ncc2-c2ccsc2)n1	6% (inactive)
CCOC(=O)c1cc(Cl)ccc1OCCCON1C(N)=NC(N)=NC1(C)C	69% (active)
CN(C)CCOc1cc(NC(=O)Nc2ccc(Cl)cc2C(F)(F)F)ccc1I	-2% (inactive)
CC(O)C1CCCCN1C(=O)c1cccc(-c2ccc(-c3nc4ccc(C(F)(F)F)cc4[nH]3)cc2)c1 (stereo unspecified)	33% (inactive)
Cc1cc(NC(=O)NCCN2CCC(NS(=O)(=O)c3ccc(Br)cc3)C2)c2ccccc2n1 (stereo unspecified)	9% (inactive)
CN1CCN(CC(=O)Nc2cccc(-c3ccc(-c4nc5ccc(C(F)(F)F)cc5[nH]4)s3)c2)CC1	36% (inactive)
O=C(NC1CCN(c2ccnc(Nc3ccc(F)cc3)n2)C1)c1cc2ccccc2s1 (stereo unspecified)	6% (inactive)
CC(CN)OCn1cnc2c(N)ncnc21 (stereo unspecified)	17% (inactive)
COc1ccc(Nc2nccc(N3CCC(NC(=O)c4cccc(C#N)c4)C3)n2)cc1 (stereo unspecified)	6% (inactive)
CCc1cn2c3c(cc(C(=O)N[C@@H](Cc4ccccc4)[C@H](O)CN[C@@H](C)CC)cc13)N(C)S(=O)(=O)CC2	2% (inactive)
COc1ccccc1-c1nc2nc(N)nc(N)c2nc1-c1ccccc1OC	27% (inactive)
COc1cc(NC(=O)CCCCCCCCN2CCN(C)CC2)c2ncccc2c1	8% (inactive)
CN(Cc1cccc(O)c1)C1CCN(c2cc(NC(=O)c3ccc(F)cc3)ccn2)C1 (stereo unspecified)	5% (inactive)
O=C(Nc1ccc(OC(F)(F)F)cc1)Nc1ccc([N+](=O)[O-])cc1	41% (inactive)
CC(C)CNCc1ccc(-c2ccccc2CNC2CCN(Cc3ccccc3)CC2)cc1	28% (inactive)
CN1CCN(CCCN(Cc2ccc(-c3cccc(CNCc4ccc5c(c4)OCO5)c3)cc2)C(=O)NCCc2ccccc2)CC1	36% (inactive)
COc1cc2cc(Cc3cnc(N)nc3N)ccc2c(OC)c1OC	1% (inactive)
Cc1cc(N2CCC(NS(=O)(=O)c3ccc(F)cc3)CC2)nc(Nc2cccc(C#N)c2)n1	20% (inactive)
